In PubChem BioAssay (EPA / NIEHS) one finds outcome and AC50 data, which are given here for 19 compounds.

Several values for one entry are separate records, joined by “and”; a condition that tells them apart may be missing. Identical values can stand only once. Activity calls are given as the source filed them. Rule for the calls: active = hit-call score of the fitted dose curve at least 0.9, where 1 is the maximum; inactive = score below 0.9.

The test can be described thus: ATG_TGFb_CIS: Attagene CIS-FACTORIAL HepG2 Assay for human Transforming Growth Factor (TGF) (AID 2282967). Particulars: HepG2 Attagene CIS TGFb reporter, mRNA transcription; actives raise or lower the signal. Put shortly: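 HepG2 cells transiently transfected with cis-promoter-driven multiple reporter units measure endogenous TF activity; reporter mRNA quantified at 24 h by RT-PCR, FAM labeling, HpaI digestion and capillary electrophoresis. Bidirectional fit vs DMSO.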
Consider `O=C(O)C(F)(F)C(F)(F)C(F)(F)C(F)(F)F`, for which the compound was classed as inactive. For `O=C(O)C(F)(F)C(F)(F)OC(F)(F)F`, the outcome was inactive.

Consider `O=S(=O)(O)C(F)(F)C(F)(F)C(F)(F)C(F)(F)C(F)(F)C(F)(F)C(F)(F)F`, for which the AC50 is 148 µM (active) and 81.5 µM (active).

As to `CS(C)(=O)=O`, the result was inactive. Still for that read-out and setting: for `FC(F)(F)C(F)(F)C(F)(F)N(C(F)(F)C(F)(F)C(F)(F)F)C(F)(F)C(F)(F)C(F)(F)F` the value was “inactive”; for `CC(C)c1ccccc1N`, “inactive”. Same read-out and setting: for `[Co]` the value was “inactive”; for `COC(=O)C1CCC(C(=O)OC)CC1` (centres undefined), “inactive”; for `FC(F)(F)C(F)(F)C(F)(F)C(F)(F)C(F)(F)C(F)(F)C(F)(F)Br`, “inactive”.

As for `CCCCCCOC(=O)c1ccccc1`, the result was inactive. Take `CCc1c(Br)c(Br)c(Br)c(Br)c1Br`: the compound was called inactive. For `CC/C=C\CCOC(C)=O`, the call was inactive. For `FC(F)(F)C(F)(F)C(F)(F)C(F)(F)C(F)(F)C(F)(F)C(F)(F)C(F)(F)CCS`, the result was inactive. `CC(=O)Nc1ccc(N=Nc2cc(C)ccc2O)cc1`: the concentration at half-maximal activity (AC50) was 11.6 µM (active). For the compound `O=C(O)C(F)(F)C(F)(F)C(F)(F)C(F)(F)C(F)(F)C(F)(F)C(F)(F)C(F)(F)C(F)(F)C(F)(F)C(F)(F)C(F)(F)C(F)(F)F`, the compound was called inactive. With `O=P(O)(O)OCCC(F)(F)C(F)(F)C(F)(F)C(F)(F)C(F)(F)C(F)(F)F`, the AC50 was 70.1 µM (active). On to `CC(C)(C)C(=O)CC(=O)C(F)(F)C(F)(F)C(F)(F)F`, for which the compound was called inactive. With `O=C(O)C(F)(F)C(F)(F)C(F)(F)F`, the call was inactive.

Turning to `NC(=O)C(F)(F)C(F)(F)C(F)(F)C(F)(F)F`, the compound was called inactive.
